Experimental data: PubChem BioAssay (NCI)
This is part of a sample that, as a whole, favours compounds with a hit. Of some 83,000 tested, about 20% had one in any assay.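 Method: cells in 96-well plates; compound added at one concentration; 48 h incubation; percent growth measured; values under 10 scored active.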 Calls of active or inactive are those of the source.

How the values were obtained:
Assay in all cases: NCI-60 one-dose screen, 48 h (100 = growth as untreated, 0 = no growth, -100 = all killed)
Settings in all cases: 10 µM unless noted
DU-145 prostate = test system: DU-145 prostate
K-562 leukemia = test system: K-562 leukemia
MALME-3M melanoma = test system: MALME-3M melanoma
MDA-MB-231 breast = test system: MDA-MB-231 breast
RXF 393 renal = test system: RXF 393 renal
SF-268 CNS = test system: SF-268 CNS
SF-295 CNS = test system: SF-295 CNS
SF-539 CNS = test system: SF-539 CNS
UACC-257 melanoma = test system: UACC-257 melanoma
M14 melanoma = test system: M14 melanoma
HCT-15 colon = test system: HCT-15 colon
HT29 colon = test system: HT29 colon
SNB-75 CNS = test system: SNB-75 CNS
SNB-19 CNS = test system: SNB-19 CNS
U251 CNS = test system: U251 CNS
PC-3 prostate = test system: PC-3 prostate
SK-MEL-5 melanoma = test system: SK-MEL-5 melanoma
UACC-62 melanoma = test system: UACC-62 melanoma
LOX IMVI melanoma = test system: LOX IMVI melanoma
SK-MEL-28 melanoma = test system: SK-MEL-28 melanoma

Measured: growth

CCOC(=O)C1=C(C)N(C)C(=O)N(C)C1c1ccccc1 (stereo not given)
inactive: DU-145 prostate 107% | K-562 leukemia 82.2% | MALME-3M melanoma 87.2% | MDA-MB-231 breast 97.3% | RXF 393 renal 105% | SF-268 CNS 108% | SF-295 CNS 90.6% | SF-539 CNS 91.4% | UACC-257 melanoma 92.5% | M14 melanoma 94.2% | HCT-15 colon 102% | HT29 colon 97.8% | SNB-75 CNS 79.2% | SNB-19 CNS 93.8% | U251 CNS 99.3% | PC-3 prostate 92.7% | SK-MEL-5 melanoma 93.3% | UACC-62 melanoma 86.7% | LOX IMVI melanoma 96.1% | SK-MEL-28 melanoma 124%

Brc1ccc(-c2nn(-c3ccccc3)cc2-c2nn[nH]n2)s1
inactive: DU-145 prostate 108% | K-562 leukemia 87.2% | MALME-3M melanoma 103% | MDA-MB-231 breast 87.3% | RXF 393 renal 100% | SF-268 CNS 92.8% | SF-295 CNS 82.6% | SF-539 CNS 91.4% | UACC-257 melanoma 98% | M14 melanoma 96.9% | HCT-15 colon 96.2% | HT29 colon 117% | SNB-75 CNS 92.7% | SNB-19 CNS 87.3% | U251 CNS 87.8% | PC-3 prostate 93.7% | SK-MEL-5 melanoma 90% | UACC-62 melanoma 85.1% | LOX IMVI melanoma 90.9% | SK-MEL-28 melanoma 96.2%

CN(C)c1ccc(/C=N/NC(=O)CSc2nc3sc4c(c3c(=O)n2-c2ccccc2)CCCCC4)cc1
active: RXF 393 renal -6.22% | SNB-75 CNS -2.33% | U251 CNS 5.23% | PC-3 prostate -23.4% | UACC-62 melanoma 8.03%
inactive: DU-145 prostate 14.9% | K-562 leukemia 63.8% | MALME-3M melanoma 35.5% | MDA-MB-231 breast 43.8% | SF-268 CNS 57.3% | SF-295 CNS 19.1% | SF-539 CNS 34.6% | UACC-257 melanoma 64.8% | M14 melanoma 46.6% | HCT-15 colon 43.8% | HT29 colon 45.8% | SNB-19 CNS 48.8% | SK-MEL-5 melanoma 46.2% | LOX IMVI melanoma 37.1% | SK-MEL-28 melanoma 47.4%

CCN1CCN(c2cc(C(=O)Nc3cccc(Nc4ccc5c(OC)cccc5n4)c3)cc(C(F)(F)F)c2)CC1
active: K-562 leukemia -29.8% | MALME-3M melanoma -59.6% | MDA-MB-231 breast 9.58% | UACC-257 melanoma -40.3% | M14 melanoma -41.9% | HCT-15 colon -15.9% | HT29 colon -60% | PC-3 prostate 7.66% | SK-MEL-5 melanoma -1.86% | LOX IMVI melanoma -94.1% | SK-MEL-28 melanoma -44.4%
inactive: DU-145 prostate 23.3% | RXF 393 renal 17.3% | SF-268 CNS 32.8% | SF-295 CNS 14% | SF-539 CNS 19.5% | SNB-75 CNS 35.8% | SNB-19 CNS 36% | U251 CNS 13.9% | UACC-62 melanoma 13%

CC1(C)CCC[C@]23C(=O)O[C@](O)(C(=O)C4=C[C@@](C)(/C=C/CCCc5ccc6ccc7cccc8ccc5c6c78)CC[C@@]42O)[C@@H]13
active: DU-145 prostate -85.7% | K-562 leukemia 5.77% | MALME-3M melanoma -93.6% | MDA-MB-231 breast -69.9% | RXF 393 renal -86.2% | SF-268 CNS -45.3% | SF-295 CNS -76.7% | SF-539 CNS -96.6% | UACC-257 melanoma -68.7% | M14 melanoma -62% | HCT-15 colon -69.3% | HT29 colon -69.5% | SNB-75 CNS -78.8% | SNB-19 CNS -95.5% | U251 CNS -85.5% | PC-3 prostate -48.8% | SK-MEL-5 melanoma -96.3% | UACC-62 melanoma -75.5% | LOX IMVI melanoma -85.5% | SK-MEL-28 melanoma -86.6%

CCCC[N+]1(C)CCN=C1Cc1ccccc1 (stereo not given)
inactive: DU-145 prostate 106% | K-562 leukemia 84.6% | MALME-3M melanoma 98.2% | MDA-MB-231 breast 109% | RXF 393 renal 100% | SF-268 CNS 97.7% | SF-295 CNS 97.4% | SF-539 CNS 96.2% | UACC-257 melanoma 93.7% | M14 melanoma 106% | HCT-15 colon 103% | HT29 colon 89.3% | SNB-75 CNS 99.6% | SNB-19 CNS 104% | U251 CNS 95.8% | PC-3 prostate 87.2% | SK-MEL-5 melanoma 97.8% | UACC-62 melanoma 96.7% | LOX IMVI melanoma 99.8% | SK-MEL-28 melanoma 110%

C=CCNc1ccc2c3c(cccc13)C(=O)N(CC=C)C2=O
inactive: DU-145 prostate 102% | K-562 leukemia 96.7% | MALME-3M melanoma 111% | MDA-MB-231 breast 88.9% | RXF 393 renal 99.7% | SF-268 CNS 96.2% | SF-295 CNS 106% | SF-539 CNS 93.7% | UACC-257 melanoma 114% | M14 melanoma 108% | HCT-15 colon 97.4% | HT29 colon 105% | SNB-75 CNS 90.4% | SNB-19 CNS 100% | U251 CNS 103% | PC-3 prostate 69.3% | SK-MEL-5 melanoma 88.9% | UACC-62 melanoma 75.8% | LOX IMVI melanoma 92% | SK-MEL-28 melanoma 103%

O=C1c2cccnc2C(=O)c2c1c(C(=O)OCCCN1CCOCC1)c1ccccn21
active: DU-145 prostate -84.2% | K-562 leukemia -20.2% | MALME-3M melanoma -53.9% | RXF 393 renal 3.94% | SF-268 CNS 5.83% | SF-295 CNS -4.43% | SF-539 CNS -43.2% | UACC-257 melanoma -85.6% | M14 melanoma -81.2% | HCT-15 colon -42.2% | HT29 colon -67.8% | SNB-75 CNS -81.3% | SNB-19 CNS 9.22% | U251 CNS -70.7% | PC-3 prostate -0.15% | SK-MEL-5 melanoma -94.9% | UACC-62 melanoma -40.7% | LOX IMVI melanoma -29.1%
inactive: MDA-MB-231 breast 14.1% | SK-MEL-28 melanoma 37.7%

COc1ccc(/C=C2/CCc3cc4ccc(OC)cc4[o+]c32)c(O)c1
active: HCT-15 colon 4.44% | PC-3 prostate 8.84% | LOX IMVI melanoma 7.79%
inactive: DU-145 prostate 76.7% | K-562 leukemia 39.1% | MALME-3M melanoma 16.9% | MDA-MB-231 breast 36.7% | RXF 393 renal 71.4% | SF-268 CNS 82.2% | SF-295 CNS 106% | SF-539 CNS 109% | UACC-257 melanoma 87.4% | M14 melanoma 26% | HT29 colon 29.6% | SNB-75 CNS 90.9% | SNB-19 CNS 63.1% | U251 CNS 69.4% | SK-MEL-5 melanoma 67.8% | UACC-62 melanoma 47.5% | SK-MEL-28 melanoma 47.8%

N=C(N)c1ccc(-c2ccc(-c3ccc(Cl)cc3Cl)s2)nc1
active: K-562 leukemia -1.71% | HCT-15 colon -15.2% | HT29 colon 4.27% | U251 CNS -10.6% | LOX IMVI melanoma -67.9%
inactive: DU-145 prostate 28.7% | MALME-3M melanoma 100% | MDA-MB-231 breast 74.3% | RXF 393 renal 79.8% | SF-268 CNS 89.8% | SF-295 CNS 58.4% | SF-539 CNS 83.5% | UACC-257 melanoma 101% | M14 melanoma 74.7% | SNB-75 CNS 92.4% | SNB-19 CNS 56.3% | PC-3 prostate 73.2% | SK-MEL-5 melanoma 97.7% | UACC-62 melanoma 103% | SK-MEL-28 melanoma 116%

O=C(CN1C(=O)NC2NC(=O)NC21)N/N=C/c1cccc([N+](=O)[O-])c1 (stereo not given)
inactive: DU-145 prostate 110% | K-562 leukemia 103% | MALME-3M melanoma 105% | MDA-MB-231 breast 104% | RXF 393 renal 104% | SF-268 CNS 99% | SF-295 CNS 102% | SF-539 CNS 100% | UACC-257 melanoma 118% | M14 melanoma 109% | HCT-15 colon 100% | HT29 colon 107% | SNB-75 CNS 80% | SNB-19 CNS 98.8% | U251 CNS 111% | PC-3 prostate 106% | SK-MEL-5 melanoma 100% | UACC-62 melanoma 88.8% | LOX IMVI melanoma 98.1% | SK-MEL-28 melanoma 111%

COc1ccc(-c2cc(-c3ccc(Nc4nc(Nc5ccc(Cl)cc5)nc(Nc5ccc(Cl)cc5)n4)cc3)no2)cc1
active: RXF 393 renal -8.53%
inactive: DU-145 prostate 91.3% | K-562 leukemia 69.9% | MALME-3M melanoma 104% | MDA-MB-231 breast 82.1% | SF-268 CNS 72.9% | SF-295 CNS 73% | SF-539 CNS 86.1% | UACC-257 melanoma 105% | M14 melanoma 86.7% | HCT-15 colon 76.1% | HT29 colon 78.9% | SNB-75 CNS 89.1% | SNB-19 CNS 107% | U251 CNS 62.4% | PC-3 prostate 60.5% | SK-MEL-5 melanoma 73% | UACC-62 melanoma 101% | LOX IMVI melanoma 76.3% | SK-MEL-28 melanoma 89.7%

CC/C(=C(/c1ccc(Cl)cc1)c1ccc(OCCN2CCCC2)cc1)c1ccccc1
inactive: DU-145 prostate 80.4% | MALME-3M melanoma 68.8% | MDA-MB-231 breast 73.6% | RXF 393 renal 55.2% | SF-268 CNS 73.3% | SF-295 CNS 79% | SF-539 CNS 74.8% | UACC-257 melanoma 74% | M14 melanoma 37.1% | SNB-75 CNS 96.3% | SNB-19 CNS 60.6% | U251 CNS 32.1% | PC-3 prostate 40.4% | SK-MEL-5 melanoma 22.4% | UACC-62 melanoma 79.2% | LOX IMVI melanoma 32.4% | SK-MEL-28 melanoma 76.9%
active: K-562 leukemia 4.31% | HCT-15 colon 6.41% | HT29 colon -25.4%

CN(C)CCOc1nc2c3cc([N+](=O)[O-])ccc3nn2c2ccccc12
active: SF-295 CNS 9.28%
inactive: DU-145 prostate 32.2% | K-562 leukemia 26.3% | MALME-3M melanoma 52.4% | MDA-MB-231 breast 66.4% | RXF 393 renal 24.3% | SF-268 CNS 56.6% | SF-539 CNS 51.6% | UACC-257 melanoma 78.9% | M14 melanoma 47.3% | HCT-15 colon 25.9% | HT29 colon 26.1% | SNB-75 CNS 77.1% | SNB-19 CNS 19.5% | U251 CNS 21% | PC-3 prostate 47.1% | SK-MEL-5 melanoma 45.6% | UACC-62 melanoma 41.8% | LOX IMVI melanoma 20.2% | SK-MEL-28 melanoma 93.7%

COCCNC(=O)Cc1cc(-c2ccc(Cl)cc2)n(-c2ccccc2)c1C
inactive: DU-145 prostate 101% | K-562 leukemia 64.7% | MALME-3M melanoma 93.7% | MDA-MB-231 breast 89.9% | RXF 393 renal 84.8% | SF-268 CNS 88.5% | SF-295 CNS 85.6% | SF-539 CNS 92.8% | UACC-257 melanoma 95.6% | M14 melanoma 88.1% | HCT-15 colon 81.8% | HT29 colon 84.8% | SNB-75 CNS 68.5% | SNB-19 CNS 79.2% | U251 CNS 84.5% | PC-3 prostate 81% | SK-MEL-5 melanoma 79.3% | UACC-62 melanoma 59.4% | LOX IMVI melanoma 85.5% | SK-MEL-28 melanoma 103%
